Test [1] deals with Wnt5a (protein binding on small-molecule microarray). In words: Wnt5a binders on small-molecule microarray, primary screen, biophysical, 635/667 nm fluorescence (AID 1142).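 Note: fluorescence read at 667 nm with signal to noise per printed feature.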 The settings on record: 635 nm fluorescence, higher = more signal.
A short description of test [2]: cell viability in Huh7 cells, primary screen, cytotoxicity control for HCV replication inhibitor project, CellTiter-Glo luminescence, basal, 48 h (AID 1143).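 Note: Huh7 hepatoma cells carrying a hepatitis C replication reporter with no stimulus; test concentration not given here.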 To be noted: Huh7 HCV replicon, higher = more signal, called active from +8 up or from −8 down. On the technique in general: In ATP-based viability assays light output follows the ATP content of the culture.
Test [3] can be described thus: CREB reporter modulators without forskolin, primary screen, cell-based, PC12, CRE-LacZ reporter, unstimulated (AID 1145). To be noted: no forskolin, luminescence, 4.5 h, higher = more signal, called active from +8 up or from −8 down.
Test [4] can be described thus: CREB reporter modulators under forskolin, primary screen, cell-based, PC12, CRE-LacZ reporter, forskolin-stimulated (AID 1146).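 Note: PC12 cells with 6xCRE LacZ reporter stimulated by forskolin 10 µM; beta-galactosidase reporter signal reflecting CREB driven transcription.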 The settings on record: luminescence, 4.5 h, higher = more signal, called active from +8 up or from −8 down.
In test [5] the target is Streptavidin (Streptomyces avidinii) (UniProt P22629). Nature of the test: streptavidin binders on small-molecule microarray, primary screen, artefact control for SMM compound annotation, biophysical, 635/667 nm fluorescence (AID 1147).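 Note: signal reflects streptavidin binding to arrayed compounds as a control protein.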 The settings on record: streptavidin binding, higher = more signal.
Sequence of Streptavidin (Streptomyces avidinii) (P22629 whole entry, looked up): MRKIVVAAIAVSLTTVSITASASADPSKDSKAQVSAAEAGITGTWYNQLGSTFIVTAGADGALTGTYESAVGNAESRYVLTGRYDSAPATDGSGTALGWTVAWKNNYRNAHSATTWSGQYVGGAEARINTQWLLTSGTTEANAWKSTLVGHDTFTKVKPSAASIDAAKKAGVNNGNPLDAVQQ
The nature of test [6]: small-molecule binders of probe aInhba, primary screen, biochemical, small-molecule microarray, 635/667 nm fluorescence (AID 1148).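 Note: score merges 667nm spot fluorescence with signal-to-noise for antibody binding to printed compounds.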 To be noted: higher = more signal.
Test [7] has as its target Torsin-1A (Homo sapiens) (UniProt O14656). In words: torsin A binders from cell lysate, primary screen, small-molecule microarray, wild-type, 635/667 nm (AID 1149). To be noted: COS7 hTOR1A-WT lysate, 635 nm fluorescence, higher = more signal.
For test [8] the target is unchanged. Nature of the test: small-molecule binders of mutant TOR1A in lysate, primary screen, cell lysate, small-molecule microarray, COS7 lysate, 635/667 nm fluorescence (AID 1150).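 Note: score pools 667 nm emission and signal to noise measuring lysate protein binding.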 The settings on record: COS7 hTOR1A mutant lysate, 635 nm fluorescence, higher = more signal.
Test [9] concerns Sonic hedgehog protein (Shh). In words: small-molecule binders of Shh protein, primary screen, biochemical, small-molecule microarray, 635/667 nm fluorescence (AID 1151).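 Note: Shh protein binding to compounds spotted on small-molecule microarray slides; score combines spot fluorescence intensity with signal-to-noise across triplicate slides.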 The settings on record: small-molecule microarray binding, 635 nm fluorescence; higher = more signal.
Test [10] in a line: E. coli DRC41 culture turbidity changes, primary screen, E. coli filamentation inducer project, strain DRC41, OD650, 48 h (AID 1152).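 Note: E. coli MC1000 strain DRC41 lacking acrAB efflux pump and sulA.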 To be noted: E. coli DRC41 (acrAB sulA), higher = more signal, called active from +8 up or from −8 down.
A short description of test [11]: small-molecule binders of probe aLefty1, primary screen, biochemical, small-molecule microarray, 635/667 nm fluorescence (AID 1153).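 Note: score merges spot fluorescence with signal-to-noise ratio from the scanned slide images.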 To be noted: higher = more signal.
Test [12] can be described thus: PSAC antagonists in infected red cells, primary screen, cell-based, P. falciparum Indochina, OD700, 1 h (AID 1154). The settings on record: P. falciparum Indochina infected RBC osmotic lysis, higher = more signal, called active from +8 up or from −8 down.
Test [13] is described as follows: PSAC antagonists in infected red cells, primary screen, cell-based, P. falciparum Indochina, OD700, 2 h (AID 1155).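 Note: lysis reports solute entry through the parasite surface anion channel PSAC; channel blockers reduce lysis of infected cells.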 To be noted: P. falciparum Indochina infected erythrocytes, osmotic lysis OD700; higher = more signal, called active from +8 up or from −8 down.
Test [14] in a line: osmotic lysis modulators in infected erythrocytes, primary screen, PSAC antagonist project, cell-based, P. falciparum Indochina, OD700, 3 h (AID 1156). The settings on record: higher = more signal, called active from +8 up or from −8 down.
The nature of test [15]: PSAC antagonists in infected red cells, primary screen, cell-based, P. falciparum Indochina, OD700, 18 h (AID 1157). To be noted: P. falciparum Indochina infected erythrocytes, osmotic lysis OD700, 18 h; higher = more signal, called active from +8 up or from −8 down.
The nature of test [16]: modulators of S6 phosphorylation in cells, primary screen, cell-based, A549, cytoblot, luminescence, serum-stimulated (AID 1158).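 Note: serum-stimulated A549 lung adenocarcinoma cells; signal is phosphorylated S6 detected by cytoblot immunostaining with HRP secondary.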 To be noted: A549 phospho-S6 cytoblot, 5 h, higher = more signal.
Test [17] has as its target NADPH oxidase 2 (Homo sapiens) (UniProt P04839). Nature of the test: NOX2-dependent H2O2 signal modulators, primary screen, NOX inhibitor project, cell-based, HEK293-NOX2, PMA-stimulated, Amplex Red fluorescence (AID 1159). Note: test concentration not given here. To be noted: 45 min, higher = more signal, called active from +8 up or from −8 down.
Test [18] addresses NADPH oxidase 4 (Homo sapiens) (UniProt Q9NPH5). Nature of the test: NOX4-dependent H2O2 signal modulators, primary screen, NOX inhibitor project, cell-based, HEK293-NOX4, tetracycline-induced, Amplex Red fluorescence (AID 1160). To be noted: 45 min, higher = more signal, called active from +8 up or from −8 down.
Test [19] concerns the target NADPH oxidase 5 (Homo sapiens) (UniProt Q96PH1). In words: NOX5-dependent H2O2 signal modulators, primary screen, NOX inhibitor project, cell-based, HEK293-NOX5, Amplex Red fluorescence (AID 1161). To be noted: HEK293-NOX5, ionomycin, 45 min, higher = more signal.
Test [20] in a line: A549 cell viability effects, profiling panel, calcein-AM fluorescence, 48 h, basal (AID 1162). Note: test concentration not given here. The settings on record: higher = more signal.

Active and inactive are the calls of the source.

Sequence of NADPH oxidase 4 (Homo sapiens) (Q9NPH5 whole entry, looked up): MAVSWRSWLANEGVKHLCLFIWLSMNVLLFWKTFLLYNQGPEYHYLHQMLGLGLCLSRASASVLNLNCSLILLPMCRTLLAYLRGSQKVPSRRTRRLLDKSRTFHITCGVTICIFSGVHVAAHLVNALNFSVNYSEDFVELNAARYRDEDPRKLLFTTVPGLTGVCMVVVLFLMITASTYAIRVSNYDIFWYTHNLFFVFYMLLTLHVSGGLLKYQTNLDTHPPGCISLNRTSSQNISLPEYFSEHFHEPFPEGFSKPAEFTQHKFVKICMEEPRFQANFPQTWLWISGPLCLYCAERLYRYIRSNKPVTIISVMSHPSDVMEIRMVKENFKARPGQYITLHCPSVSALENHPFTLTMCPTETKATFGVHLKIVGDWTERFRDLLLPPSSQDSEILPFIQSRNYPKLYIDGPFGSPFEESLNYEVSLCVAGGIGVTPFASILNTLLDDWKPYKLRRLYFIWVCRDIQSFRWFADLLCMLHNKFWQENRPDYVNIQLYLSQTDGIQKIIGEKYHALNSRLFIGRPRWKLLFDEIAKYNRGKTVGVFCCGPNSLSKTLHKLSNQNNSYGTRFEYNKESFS
Sequence of NADPH oxidase 5 (Homo sapiens) (Q96PH1 whole entry, looked up): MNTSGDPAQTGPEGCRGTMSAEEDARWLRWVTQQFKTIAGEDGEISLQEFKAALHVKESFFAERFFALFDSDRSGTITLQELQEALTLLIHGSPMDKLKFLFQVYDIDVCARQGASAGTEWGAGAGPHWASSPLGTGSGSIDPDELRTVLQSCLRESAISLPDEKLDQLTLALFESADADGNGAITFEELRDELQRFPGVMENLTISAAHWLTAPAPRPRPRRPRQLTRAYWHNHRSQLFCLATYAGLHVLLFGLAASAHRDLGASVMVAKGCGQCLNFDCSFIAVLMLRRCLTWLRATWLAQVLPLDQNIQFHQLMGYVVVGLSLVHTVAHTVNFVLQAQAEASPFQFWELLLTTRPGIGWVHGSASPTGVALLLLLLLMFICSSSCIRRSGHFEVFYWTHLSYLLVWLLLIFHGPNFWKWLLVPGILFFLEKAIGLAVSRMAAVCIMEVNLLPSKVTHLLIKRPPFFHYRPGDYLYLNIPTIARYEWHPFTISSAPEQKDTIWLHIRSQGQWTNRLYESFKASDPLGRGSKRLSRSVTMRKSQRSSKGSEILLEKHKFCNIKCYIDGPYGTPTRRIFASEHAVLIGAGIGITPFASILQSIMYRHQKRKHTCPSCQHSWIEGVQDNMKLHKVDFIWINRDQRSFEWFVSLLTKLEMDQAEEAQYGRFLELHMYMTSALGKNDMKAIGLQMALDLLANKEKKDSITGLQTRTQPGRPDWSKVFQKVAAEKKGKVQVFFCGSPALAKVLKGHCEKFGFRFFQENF
Sequence of NADPH oxidase 2 (Homo sapiens) (P04839 whole entry, looked up): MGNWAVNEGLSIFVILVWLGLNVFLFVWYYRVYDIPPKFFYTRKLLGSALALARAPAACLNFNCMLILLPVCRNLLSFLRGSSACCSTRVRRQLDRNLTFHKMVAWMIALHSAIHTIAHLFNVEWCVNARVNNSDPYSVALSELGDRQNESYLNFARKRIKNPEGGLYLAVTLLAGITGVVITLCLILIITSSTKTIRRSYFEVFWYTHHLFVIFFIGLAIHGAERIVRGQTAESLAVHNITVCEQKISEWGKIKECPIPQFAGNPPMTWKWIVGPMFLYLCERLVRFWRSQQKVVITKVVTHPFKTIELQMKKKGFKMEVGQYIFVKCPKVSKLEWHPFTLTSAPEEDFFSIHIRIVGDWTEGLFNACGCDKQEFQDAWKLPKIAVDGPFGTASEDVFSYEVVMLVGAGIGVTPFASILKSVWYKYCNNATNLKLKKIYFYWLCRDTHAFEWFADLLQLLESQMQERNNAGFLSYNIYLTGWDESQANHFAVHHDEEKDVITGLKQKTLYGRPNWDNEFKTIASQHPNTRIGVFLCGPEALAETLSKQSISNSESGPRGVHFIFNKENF
Sequence of Torsin-1A (Homo sapiens) (O14656 whole entry, looked up): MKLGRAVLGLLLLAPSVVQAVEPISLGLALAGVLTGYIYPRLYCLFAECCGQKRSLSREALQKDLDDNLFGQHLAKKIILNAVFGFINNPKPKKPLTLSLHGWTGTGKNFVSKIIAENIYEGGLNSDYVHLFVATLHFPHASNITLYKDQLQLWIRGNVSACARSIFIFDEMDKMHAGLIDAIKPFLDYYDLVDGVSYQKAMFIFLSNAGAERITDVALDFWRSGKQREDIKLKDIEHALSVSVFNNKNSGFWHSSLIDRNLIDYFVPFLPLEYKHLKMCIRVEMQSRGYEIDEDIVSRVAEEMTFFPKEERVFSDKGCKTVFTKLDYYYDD

As to `COC(=O)C(CC#Cc1ccc2c(c1)[C@]1(C(=O)N2)[C@H](c2ccccc2OCCO)N2[C@H](c3ccccc3)[C@H](c3ccccc3)OC(=O)[C@H]2[C@@H]1C(=O)N1CCCCCCC1)C(=O)OC`, the composite z-score in [1] was 2.33; in test [5], 3.71; in [6], 2.15; in [7], 2.87; in [8] it was 3.23; in [9], 1.32. This compound gave a composite z-score in test [11] of 2.82. Also, the z-score in test [2] is -2.45 (inactive); in test [3] it was 0.212 (inactive); in test [4], -0.706 (inactive); in test [10], 1.02 (inactive); in test [12], 0.867 (inactive); in [13] it was 0.71 (inactive). Moreover, the z-score is 0.776 (inactive) in [14]; 0.51 (inactive) in test [15]; 0.67 in [16]; 0.797 (inactive) in [17]; 0.68 (inactive) in test [18]; 2.04 in test [19]. Besides, in test [20], the z-score was 0.447.
In the case of `Cc1ccc(N2C(=O)c3ccccc3[C@](C)(C(=O)NC3CC3)[C@@H]2c2ccc(CO)cc2)nc1`, the composite z-score in test [1] was 0.119; in [5], -0.468; in test [6] it was 0.0053; in test [7], 0.141; in test [8], 1.06; in test [9], 0.496. For the same compound, the composite z-score in [11] was -0.0162. The z-score is 0.0401 (inactive) in test [2]; -0.619 (inactive) in [3]; -0.732 (inactive) in [4]; 1.3 (inactive) in test [10]; 0.262 (inactive) in test [12]; -0.236 (inactive) in test [13]. Moreover, the z-score in [14] was 0.151 (inactive); in test [15] it was -0.0411 (inactive); in test [16], 0.199; in [17], -0.712 (inactive); in test [18], 0.504 (inactive); in test [19], 0.398. For the same compound, the z-score in [20] is 0.434.
Turning to `COC(=O)C(CC#Cc1ccc2c(c1)[C@]1(C(=O)N2)[C@H](C(=O)O)[C@H]2C(=O)O[C@H](c3ccccc3)[C@H](c3ccccc3)N2[C@@H]1c1ccc(OCCO)cc1)C(=O)OC`, the composite z-score was determined as 0.562 in test [1]; 1.25 in [5]; 0.0714 in test [6]; 0.734 in test [7]; 1.06 in [8]; 0.969 in test [9]. Also, in test [11], the composite z-score amounted to 0.305. Also, the z-score was -2.27 (inactive) in test [2]; -0.258 (inactive) in test [3]; -1.32 (inactive) in test [4]; 3.78 (inactive) in test [10]; 10 (active) in test [12]; 0.0825 (inactive) in test [13]. The z-score was 0.646 (inactive) in [14]; -2.18 (inactive) in [15]; 2.47 in [16]; 1.39 (inactive) in test [17]; 0.164 (inactive) in [18]; 0.396 in test [19]. Moreover, in test [20], the z-score is 2.54.
Take `CCCNC(=O)[C@@]1(Sc2ccc(C)cc2)CC(=O)N(Cc2cc(C(F)(F)F)cc(C(F)(F)F)c2)[C@@H]1c1ccc(CO)cc1I`: the composite z-score is 0.0758 in test [1]; -0.179 in test [5]; 0.172 in [6]; -0.365 in [7]; 0.0283 in [8]; 0.158 in test [9]. This compound also returned a composite z-score in test [11] of 0.114. Moreover, the z-score in test [2] was -3.48 (inactive); in [3] it was 0.0279 (inactive); in test [4] it was -1.35 (inactive); in [10] it was 3.98 (inactive); in test [12], 2.98 (inactive); in test [13], 0.438 (inactive). The z-score was -0.436 (inactive) in [14]; -0.191 (inactive) in [15]; 4.1 in test [16]; 1.32 (inactive) in test [17]; -1.29 (inactive) in [18]; 1.37 in test [19]. Also, in [20], the z-score was 2.5.

(Values after PubChem BioAssay.)
